According to PubChem BioAssay AID1863 (Southern Research Specialized Biocontainment Screening …, 2009):
In all, about 300,000 compounds went through this assay and about 480 (0.16%) were called active.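 How the source made its calls: active means inhibition over 29.93%, a cutoff 3 SD above the screen mean, later confirmed by dose response; inconclusive means inhibition over 29.93% but no dose response follow-up; inactive means inhibition at most 29.93% or unconfirmed.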 The list is a sample of the results. Entries with a potency or affinity are not part of this list.

Test: PhoP-dependent GFP reporter repression – Salmonella Typhimurium, primary screen (AID 1863);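 further: 0% = low Mg2+ inducing control and 100% = high Mg2+ repressing control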
Settings: S. Typhimurium PhoP-regulated promoter GFP reporter, 4 h; at 50 µM; stronger effect = higher value

inhibition, inactive:
Cc1c(C(=O)N(Cc2cccc(Br)c2)C2CCS(=O)(=O)C2)oc2ccc(F)cc12 (stereo not drawn) 3.11%
O=C(ONC1=NCCCCC1)c1ccc(Cl)cc1 -13.6%
Cc1nn(C)c(=O)n1-c1ccccc1 0.59%
O=C(N/N=C\c1cc2c(cc1[N+](=O)[O-])OCO2)c1cccs1 -4.81%
O=C(N/N=C/c1ccccc1[N+](=O)[O-])c1cccs1 -1.95%
O=C(N/N=C/c1ccc(Br)s1)c1cccs1 0.89%
O=C(N/N=C\c1ccc(Cl)s1)c1cccs1 -9.8%
COc1ccccc1NC(=O)Nc1ccc(Cl)c(S(=O)(=O)Nc2ccccc2OC)c1 -18.5%
CCOc1ccc(CN(CC)C(=O)c2ccc3c(c2)[nH]c(=O)c(=O)n3CC)cc1OC 2.8%
COc1ccccc1CCNC(=O)C1(C)CC1(Cl)Cl (stereo not drawn) -0.33%
O=C(CN1CCN(Cc2ccccc2)CC1)NCc1ccc(Cl)cc1 3.85%
CCOC(=O)C1CCCN(C(=O)c2ccccc2NC(C)=O)C1 (stereo not drawn) 8.46%
OCCn1c(CSc2nnc(-c3ccco3)n2-c2ccccc2)nc2ccc(Cl)cc21 8.64%
COc1cccc(-c2nc(=S)c3c(n2CCCO)CCCC3)c1 6.79%
CSc1cccc(NC(=S)N(CCCN2CCCC2)Cc2cccs2)c1 2.61%
CN1/C(=C\C=O)C(C)(C)c2ccccc21 4.13%
CN1\C(=C/C=C/C=C/C=[N+](C)C)C(C)(C)c2ccccc21 -18.9%
O=C(c1ccccc1)c1ccccn1 3.01%
Cc1ccccc1-c1nnc(SCCOc2ccc3c(C)cc(=O)oc3c2)o1 0.64%
Cc1ccc(S(=O)(=O)CC(=O)c2ccc([N+](=O)[O-])cc2)cc1 -7.13%
CCn1cc(C(=O)NN)c(=O)c2cc(F)c(N3CCOCC3)cc21 -6.58%
CCn1cc(C(=O)NCc2ccccn2)c(=O)c2cc(F)c(N3CCN(C)CC3)cc21 17.4%
CCCCCOC(=O)NCC(O)c1ccccc1 (stereo not drawn) 10.7%
N#CC1=C(N)N(c2ccccc2)C(c2cccc([N+](=O)[O-])c2)C1(C#N)C#N (stereo not drawn) -7.85%
O=C(Cc1ccccc1)c1c[nH]c(C(=O)NCCCN2CCOCC2)c1 -3.4%
O=C(Nc1ccccc1N1CCOCC1)C1CCN(S(=O)(=O)c2ccc(F)cc2)CC1 -4.59%
O=C(Nc1ccc(CN2CCOCC2)cc1)c1cccc(-c2cc3ccccc3oc2=O)c1 -5.22%
Cc1cc([N+](=O)[O-])ccc1-c1ccc(C2Nc3ccccc3C(=O)N2O)o1 (stereo not drawn) -3.84%
O=C1c2ccccc2NC(c2ccc(Cl)cc2Cl)N1O (stereo not drawn) 0.793%
O=C1c2ccccc2NC(c2ccc(-c3cccc([N+](=O)[O-])c3)o2)N1O (stereo not drawn) 43%
O=C1c2ccccc2NC(c2ccco2)N1O (stereo not drawn) 7.8%
O=C(N/N=C/c1ccccc1[N+](=O)[O-])c1ccc2c(c1)OCCO2 -4.47%
CCOC(=O)c1sc(=S)n(-c2ccc(C)cc2)c1SC -0.48%
Nc1nc(N2CCOCC2)nc2ccccc12 19.6%
Nc1nc(N2CCCCC2)nc2ccccc12 0.383%
O=C(N/N=C\c1cccc(Cl)c1)c1ccc(Cn2cc(Br)c([N+](=O)[O-])n2)o1 -28.5%
O=C(O)/C=C/c1ccccc1Oc1ccc(Cl)cc1Cl 1.78%
Nc1cc(C(=O)O)c(Oc2ccc(Cl)cc2Cl)cc1C(=O)O 9.23%
COc1ccc(N2CCN(C(=O)COc3cccc4ccccc34)CC2)cc1 4.64%
Cc1ccc(NCC(=O)N/N=C/c2ccc(C(=O)O)cc2)cc1 7.26%
CC(=O)N1CCOc2ccc(S(=O)(=O)N3CCC(C(=O)Nc4ccc(C)cc4)CC3)cc21 0.99%
O=C(Cn1nc(CNc2ccc(Br)cc2)[n+]2c1CCCCC2)c1ccc([N+](=O)[O-])cc1 5.85%
O=C(Cn1nc(CNc2ccc(Cl)cc2)[n+]2c1CCCCC2)c1ccc(Cl)cc1 7.8%
O=C(Cn1nc(CNc2ccc(Cl)cc2)[n+]2c1CCCCC2)c1ccccc1 8.62%
COc1ccc(NCc2nn(CC(=O)c3ccc(Br)cc3)c3[n+]2CCCCC3)cc1 -2.79%
O=C1Nc2ccccc2OCc2c1cccc2[N+](=O)[O-] -2.35%
O=C(O)C1CCC1C(=O)Nc1nc(-c2ccc(Cl)s2)cs1 (stereo not drawn) -4.65%
CCC(=O)c1ccccc1OCCCCn1cncn1 4.32%
CN1CCN(C(=O)CSc2nnc(COc3ccc(Cl)cc3)o2)CC1 5.2%
CC(=O)Nc1cccc(NC(=O)CCNC(=O)c2ccccc2)c1 5.9%
Cc1nnc(SCc2ccc(CC(=O)O)cc2)o1 -9.32%
COc1ccc(C(=O)NCC(c2cccs2)N2CCc3ccccc32)cc1OC (stereo not drawn) -7.86%
COC(=O)C1=C(C)NC2=C(C(=O)CC(C)(C)C2)C1c1cnn(C)c1C (stereo not drawn) -3.34%
C/C(=N\Nc1nc2ccccc2[nH]1)c1ccc(Cl)s1 31.6%
C/C(=N\Nc1nc2ccccc2[nH]1)c1ccc(C)o1 9.28%
CN(C)S(=O)(=O)c1ccc(C(=O)NCc2ccccc2)cc1 5.29%
CC(C)CNC(=O)COC(=O)c1cccc(S(=O)(=O)NCC(F)(F)F)c1 0.22%
Cn1c(=O)c(C(=O)NNC(=O)c2ccccc2Cl)c(O)c2ccccc21 3.12%
